Inconclusive results are not listed. Where a call stands in place of a potency, no number is given. The source made the active and inactive calls. Calls follow the shape of the dose curve; as a rule, active = well fitted inhibition curve with a large enough effect; inconclusive = small, poorly fitted or top-dose-only effect; inactive = flat fitted curve, though single readings scatter.
These compounds were tested against Ubiquitin carboxyl-terminal hydrolase 1 (Homo sapiens) (UniProt O94782) (assay: Inhibitors of USP1/UAF1: Pilot qHTS (AID 504865; also: nearly all actives have a fitted effect of over 35% in size)). Details: purified USP1/UAF1, Ub-rhodamine cleavage fluorescence; series mostly up to 54.9 µM.
Sequence of Ubiquitin carboxyl-terminal hydrolase 1 (Homo sapiens) (O94782 whole entry, looked up): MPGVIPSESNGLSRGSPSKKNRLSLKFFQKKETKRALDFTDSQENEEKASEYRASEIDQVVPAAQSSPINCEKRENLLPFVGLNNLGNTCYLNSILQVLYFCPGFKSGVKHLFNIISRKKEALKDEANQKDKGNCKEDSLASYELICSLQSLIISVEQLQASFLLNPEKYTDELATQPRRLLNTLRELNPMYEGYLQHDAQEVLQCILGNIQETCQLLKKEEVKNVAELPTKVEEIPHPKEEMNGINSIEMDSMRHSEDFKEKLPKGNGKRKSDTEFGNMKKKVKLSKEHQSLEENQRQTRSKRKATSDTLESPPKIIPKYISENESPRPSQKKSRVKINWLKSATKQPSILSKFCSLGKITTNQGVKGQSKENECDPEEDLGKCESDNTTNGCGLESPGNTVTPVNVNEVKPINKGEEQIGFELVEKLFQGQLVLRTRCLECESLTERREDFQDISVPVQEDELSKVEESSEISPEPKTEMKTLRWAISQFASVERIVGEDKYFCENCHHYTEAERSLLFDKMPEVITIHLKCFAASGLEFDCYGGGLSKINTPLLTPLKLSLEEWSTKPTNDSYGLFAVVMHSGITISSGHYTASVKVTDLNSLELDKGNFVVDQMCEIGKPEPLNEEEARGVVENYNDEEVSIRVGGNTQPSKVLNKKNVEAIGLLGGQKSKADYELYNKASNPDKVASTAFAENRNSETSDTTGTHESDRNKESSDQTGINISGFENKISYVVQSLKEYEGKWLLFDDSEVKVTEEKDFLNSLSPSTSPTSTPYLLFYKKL
Source text: Deubiquitinating enzymes (DUBs) are a class of enzymes that can cleave isopeptide bond formed between the C-terminal carboxylate of ubiquitin and a lysine side-chain amino group on the target protein. Among them, ubiquitin specific proteases (USPs) constitute the largest DUB family. Human USPs are emerging as promising targets for pharmacological intervention because of their connection to a number of human diseases, including prostate, colon and breast cancer (1, 2), pediatric acute lymphoblastic leukemia (3), and familial cylindromatosis (4). The advantage of inhibiting USPs lies in the potential specificity of therapeutic intervention that can lead to better efficacy and reduce nonspecific side effects.
In a collaboration between the University of Delaware and the NIH Chemical Genomics Center, a high-throughput screen assay was developed to screen for USP1/UAF1 inhibitors. This miniaturized assay has a fluorescent read-out and is used to screen the NIH Molecular Libraries Small Molecule Repository (MLSMR) in order to identify a small molecule that inhibits USP1.
NIH Chemical Genomics Center [NCGC]
NIH Molecular Libraries Probe Centers Network [MLPCN]
Assay Submitter (PI): Zhihao Zhuang, University of Delaware
1. Priolo, C., et al. (2006) The isopeptidase USP2a protects human prostate cancer from apoptosis. Cancer Res 66, 8625-8632
2. Popov, N., et al. (2007) The ubiquitin-specific protease USP28 is required for MYC stability. Nat Cell Biol 9, 765-774
3. De Pitta, C., et al. (2005) A leukemia-enriched cDNA microarray platform identifies new transcripts with relevance to the biology of pediatric acute lymphoblastic leukemia. Haematologica 90, 890-898
4. Kovalenko, A., et al. (2003) The tumour suppressor CYLD negatively regulates NF-kappaB signalling by deubiquitination. Nature 424, 801-805
3 microliters of reagents (buffer in columns 3 and 4 as negative control and 1nM USP1/UAF1 complex in columns 1, 2, and 5-48) are dispensed into Greiner black solid bottom 1536-well assay plates. Compounds are then transferred via Kalypsys pin tool equipped with 1536-pin array (10nl slotted pins, V&P Scientific, San Diego, CA). Following an incubation step of 15 min at room temperature, 1ul of Ub-Rho substrate (150nM final concentration) is added to initiate the reaction. The plates are immediately centrifuged at 1000 rpm for 15 seconds, and subsequently transferred to a ViewLux high-throughput CCD imager (PerkinElmer) wherein kinetic measurements of fluorescence are acquired using 480 nm excitation/540 nm emission filter set (6 reads every 60 seconds, see Table 1). All reagents are diluted in an assay buffer consisting of 50mM HEPES (pH 7.8), 0.5mM EDTA, 0.1 mg/ml BSA, 1mM TCEP, and 0.01% Tween-20.
Potency is read from the fitted curve at half-maximal effect.

SMILES	Potency
CN(Cc1ccco1)c1ncncc1-c1ccc2c(c1)OCO2	inactive
COc1cccc(-c2cncnc2Nc2ccccc2)c1	inactive
CN(C)Cc1ccccc1-c1cncnc1NCc1cccs1	inactive
CC1=CC2C(CC1=O)C(C)=CCC2C(C)C (stereo not given)	inactive
CN(C)C(=O)c1ccc(-c2nccc(NCc3cccs3)n2)cc1	inactive
COc1ccc2[nH]cc(CCNc3ccnc(-c4ccc(C(=O)N(C)C)cc4)n3)c2c1	inactive
Clc1ccccc1-c1ccc2ncnc(NC3CCNCC3)c2c1	inactive
COc1ccc(-c2nc3cnc(Nc4cccc(OC)c4)nc3n(Cc3cccs3)c2=O)cc1	inactive
N#Cc1cccc(-c2cc(-n3ccnc3)ncn2)c1	inactive
COc1cccc(Cn2c(=O)c(-c3ccc(Cl)cc3)nc3cncnc32)c1	inactive
N#Cc1ccccc1-c1ccc2ncnc(NCc3cccs3)c2c1	inactive
COc1ccccc1OC[C@H](O)COC(N)=O	inactive
COCCn1c(=O)c(-c2cccs2)nc2cnc(OC)nc21	inactive
COc1ccc2[nH]cc(CCNc3ccnc(-c4cccc(C#N)c4)n3)c2c1	inactive
CN(C)Cc1ccccc1-c1cncnc1NC1CC1	inactive
COc1ccccc1-c1nc(NCc2cccs2)c2ccccc2n1	15.8 µM (active)
CC[C@@]12CCCN3CCc4c(n(c5ccccc45)C(=O)C1)[C@H]32	inactive
CN(C)Cc1ccccc1-c1cncnc1Nc1ccc(F)cc1	inactive
COc1cccc(Nc2ncc3ncc(=O)n(C[C@H]4CCCO4)c3n2)c1	inactive
N#C/C(=C\c1ccc(O)c(O)c1)C(=O)NCCCCc1ccccc1	35.5 µM (active)

SMILES	Potency
CCNc1ncc2nc(-c3ccc(Cl)cc3)c(=O)n(Cc3cccc(OC)c3)c2n1	inactive
N[C@H](C(=O)O)c1ccc(O)c(C(=O)O)c1	inactive
Cc1noc(C)c1-c1nccc(N2CCNCC2)n1	inactive
FC(F)(F)c1ccccc1-c1cncnc1NCCc1cnc[nH]1	inactive
COc1ccc(CNc2ncncc2-c2ccc(C(=O)N(C)C)cc2)c(OC)c1	inactive
CN1CCN(c2ncc3ncc(=O)n(-c4ccccc4)c3n2)CC1	inactive
CN1CCN(c2ncc3nc(-c4ccc(Cl)cc4)c(=O)n(Cc4ccc(F)cc4)c3n2)CC1	inactive
Cc1ccccc1-c1cc(NCc2cccnc2)ncn1	inactive
CC(=O)NCCNc1nc(-c2ccccc2C)nc2ccccc12	inactive
CN(C)c1ncc2nc(-c3cccs3)c(=O)n(-c3ccccc3)c2n1	inactive
COc1ccc(-c2nc3cnc(N4CCOCC4)nc3n(Cc3cccs3)c2=O)cc1	inactive
Cc1cnc(CNc2ncnc3ccc(-c4ccccc4CN(C)C)cc23)cn1	inactive
COc1ccccc1CNc1nc(-c2ccccc2CN(C)C)nc2ccccc12	inactive
CN(C)Cc1ccccc1-c1ccc2ncnc(NCc3ccccc3)c2c1	inactive
Cc1cccc(CNc2cc(-c3cccc(NS(C)(=O)=O)c3)ncn2)c1	inactive
O=c1c(-c2ccc(F)cc2)nc2cncnc2n1Cc1ccccc1	inactive
Cc1cnc(CNc2nc(-c3ccccc3Cl)nc3ccccc23)cn1	inactive
COc1ccccc1CNc1nc(-c2ccc3c(c2)OCO3)nc2ccccc12	inactive
COc1ccccc1CNc1ncncc1-c1ccccc1CN(C)C	inactive
Cc1ccccc1-c1ccc2ncnc(N3CCN(C)CC3)c2c1	inactive
